From the supplement of paper PMC11006884
About 6,500 targets were measured; listed, in parts, are those with a hit and a random draw of the rest. About 2% of all pairs of compound and target were hits.

Compound: COC(=O)C#Cc1ccccc1 [methyl 3-phenylpropiolate]
Assay: log2 ratio of iodoacetamide-alkyne labeling of the cysteine site, DMSO over compound (competition); higher = stronger covalent engagement of the cysteine by the compound, active = 1 or more
Settings: 500 µM; treatment time 1 h; system: HEK293T cell lysate
Method in brief: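 HEK293T lysate at 2 mg/mL was treated with vehicle or electrophile (500 µM) for 1 h at ambient temperature, then labelled with iodoacetamide alkyne (1 h), clicked to sCIP-TMT reagents, pooled, digested with trypsin overnight at 37 °C, enriched on streptavidin and eluted with acid. Peptides were analysed by Orbitrap Eclipse LC-MS/MS with FAIMS and quantified in FragPipe, using duplicate channels and three replicates, with cysteines quantified in only one replicate excluded. The log2 competition ratio for each cysteine is the mean control-channel reporter intensity divided by the mean compound-channel reporter intensity.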

UniProt O75348, sequence (O75348 whole entry, looked up): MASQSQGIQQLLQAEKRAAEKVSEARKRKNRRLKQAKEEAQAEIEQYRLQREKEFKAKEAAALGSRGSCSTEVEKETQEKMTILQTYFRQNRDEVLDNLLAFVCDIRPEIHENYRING
UniProt O43837, sequence (O43837 whole entry, looked up): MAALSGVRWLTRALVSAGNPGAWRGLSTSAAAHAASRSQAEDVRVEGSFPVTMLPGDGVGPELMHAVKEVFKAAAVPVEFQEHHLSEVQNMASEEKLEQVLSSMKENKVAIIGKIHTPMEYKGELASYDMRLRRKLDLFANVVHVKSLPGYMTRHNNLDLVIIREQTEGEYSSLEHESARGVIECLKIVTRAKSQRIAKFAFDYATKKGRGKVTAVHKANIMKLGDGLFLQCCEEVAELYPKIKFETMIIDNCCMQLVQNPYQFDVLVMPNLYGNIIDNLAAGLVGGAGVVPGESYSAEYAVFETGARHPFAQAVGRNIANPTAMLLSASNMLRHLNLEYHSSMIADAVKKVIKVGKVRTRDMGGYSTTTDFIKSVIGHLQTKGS
UniProt O15067, sequence (O15067 whole entry, looked up): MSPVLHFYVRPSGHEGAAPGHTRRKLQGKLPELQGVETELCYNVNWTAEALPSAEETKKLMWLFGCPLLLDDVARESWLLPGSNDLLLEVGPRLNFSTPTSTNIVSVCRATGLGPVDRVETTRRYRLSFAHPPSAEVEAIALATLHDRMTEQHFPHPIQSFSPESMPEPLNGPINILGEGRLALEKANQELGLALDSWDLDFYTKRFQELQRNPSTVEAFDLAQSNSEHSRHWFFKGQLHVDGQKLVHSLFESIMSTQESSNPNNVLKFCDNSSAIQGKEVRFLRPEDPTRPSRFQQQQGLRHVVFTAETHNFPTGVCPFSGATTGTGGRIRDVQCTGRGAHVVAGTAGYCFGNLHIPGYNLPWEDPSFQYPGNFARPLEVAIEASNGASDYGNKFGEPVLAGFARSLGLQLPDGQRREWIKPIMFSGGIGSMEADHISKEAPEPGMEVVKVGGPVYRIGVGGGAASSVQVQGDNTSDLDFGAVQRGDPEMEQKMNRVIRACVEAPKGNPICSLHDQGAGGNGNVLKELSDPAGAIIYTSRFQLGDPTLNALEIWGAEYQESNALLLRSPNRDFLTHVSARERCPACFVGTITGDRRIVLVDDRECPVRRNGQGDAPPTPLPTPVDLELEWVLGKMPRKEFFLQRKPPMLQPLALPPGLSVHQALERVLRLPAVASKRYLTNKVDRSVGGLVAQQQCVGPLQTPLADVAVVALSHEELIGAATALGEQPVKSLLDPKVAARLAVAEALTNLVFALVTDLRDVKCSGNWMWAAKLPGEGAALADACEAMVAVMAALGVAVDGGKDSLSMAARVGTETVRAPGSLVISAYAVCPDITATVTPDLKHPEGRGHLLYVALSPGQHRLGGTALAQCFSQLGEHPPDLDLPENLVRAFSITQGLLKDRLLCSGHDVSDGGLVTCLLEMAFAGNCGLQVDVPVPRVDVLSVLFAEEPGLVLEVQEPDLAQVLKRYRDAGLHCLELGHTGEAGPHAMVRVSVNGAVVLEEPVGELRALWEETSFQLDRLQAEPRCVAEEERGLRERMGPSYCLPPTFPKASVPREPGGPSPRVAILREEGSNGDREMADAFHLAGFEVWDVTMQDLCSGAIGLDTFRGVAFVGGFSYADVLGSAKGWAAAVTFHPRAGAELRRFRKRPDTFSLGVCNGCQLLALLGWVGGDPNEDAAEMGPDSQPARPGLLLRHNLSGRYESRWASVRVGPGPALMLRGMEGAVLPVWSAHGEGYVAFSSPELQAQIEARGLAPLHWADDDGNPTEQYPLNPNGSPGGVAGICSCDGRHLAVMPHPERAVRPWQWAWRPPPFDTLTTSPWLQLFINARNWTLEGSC
UniProt O15294, sequence (O15294 whole entry, looked up): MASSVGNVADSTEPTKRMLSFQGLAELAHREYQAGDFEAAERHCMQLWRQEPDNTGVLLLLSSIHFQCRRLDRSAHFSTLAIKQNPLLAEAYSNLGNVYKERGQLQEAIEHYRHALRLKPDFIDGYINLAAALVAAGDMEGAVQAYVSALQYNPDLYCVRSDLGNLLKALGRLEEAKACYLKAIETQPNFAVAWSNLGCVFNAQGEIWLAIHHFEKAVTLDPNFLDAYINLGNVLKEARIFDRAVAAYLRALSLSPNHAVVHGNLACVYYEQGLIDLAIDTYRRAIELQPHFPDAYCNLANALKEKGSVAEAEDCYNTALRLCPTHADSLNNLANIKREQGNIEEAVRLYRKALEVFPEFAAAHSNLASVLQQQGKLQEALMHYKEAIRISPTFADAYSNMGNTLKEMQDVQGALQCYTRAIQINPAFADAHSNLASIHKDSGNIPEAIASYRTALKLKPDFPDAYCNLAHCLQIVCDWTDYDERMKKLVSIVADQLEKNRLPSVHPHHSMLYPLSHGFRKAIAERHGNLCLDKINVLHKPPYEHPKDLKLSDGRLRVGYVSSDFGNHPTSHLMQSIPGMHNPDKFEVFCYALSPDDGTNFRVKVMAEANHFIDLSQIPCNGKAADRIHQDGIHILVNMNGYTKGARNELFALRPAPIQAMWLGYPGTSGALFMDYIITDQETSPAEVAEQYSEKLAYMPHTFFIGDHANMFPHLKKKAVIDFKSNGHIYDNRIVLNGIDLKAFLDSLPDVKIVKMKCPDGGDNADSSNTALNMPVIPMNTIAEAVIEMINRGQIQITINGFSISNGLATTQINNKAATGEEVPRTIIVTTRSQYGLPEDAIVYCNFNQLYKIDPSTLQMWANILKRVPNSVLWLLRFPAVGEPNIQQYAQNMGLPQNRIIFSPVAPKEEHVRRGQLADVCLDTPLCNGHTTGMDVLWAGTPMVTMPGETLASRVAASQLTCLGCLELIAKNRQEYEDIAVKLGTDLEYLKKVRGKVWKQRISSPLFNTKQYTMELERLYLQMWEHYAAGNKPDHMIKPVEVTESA
UniProt A8CG34, sequence (A8CG34 whole entry): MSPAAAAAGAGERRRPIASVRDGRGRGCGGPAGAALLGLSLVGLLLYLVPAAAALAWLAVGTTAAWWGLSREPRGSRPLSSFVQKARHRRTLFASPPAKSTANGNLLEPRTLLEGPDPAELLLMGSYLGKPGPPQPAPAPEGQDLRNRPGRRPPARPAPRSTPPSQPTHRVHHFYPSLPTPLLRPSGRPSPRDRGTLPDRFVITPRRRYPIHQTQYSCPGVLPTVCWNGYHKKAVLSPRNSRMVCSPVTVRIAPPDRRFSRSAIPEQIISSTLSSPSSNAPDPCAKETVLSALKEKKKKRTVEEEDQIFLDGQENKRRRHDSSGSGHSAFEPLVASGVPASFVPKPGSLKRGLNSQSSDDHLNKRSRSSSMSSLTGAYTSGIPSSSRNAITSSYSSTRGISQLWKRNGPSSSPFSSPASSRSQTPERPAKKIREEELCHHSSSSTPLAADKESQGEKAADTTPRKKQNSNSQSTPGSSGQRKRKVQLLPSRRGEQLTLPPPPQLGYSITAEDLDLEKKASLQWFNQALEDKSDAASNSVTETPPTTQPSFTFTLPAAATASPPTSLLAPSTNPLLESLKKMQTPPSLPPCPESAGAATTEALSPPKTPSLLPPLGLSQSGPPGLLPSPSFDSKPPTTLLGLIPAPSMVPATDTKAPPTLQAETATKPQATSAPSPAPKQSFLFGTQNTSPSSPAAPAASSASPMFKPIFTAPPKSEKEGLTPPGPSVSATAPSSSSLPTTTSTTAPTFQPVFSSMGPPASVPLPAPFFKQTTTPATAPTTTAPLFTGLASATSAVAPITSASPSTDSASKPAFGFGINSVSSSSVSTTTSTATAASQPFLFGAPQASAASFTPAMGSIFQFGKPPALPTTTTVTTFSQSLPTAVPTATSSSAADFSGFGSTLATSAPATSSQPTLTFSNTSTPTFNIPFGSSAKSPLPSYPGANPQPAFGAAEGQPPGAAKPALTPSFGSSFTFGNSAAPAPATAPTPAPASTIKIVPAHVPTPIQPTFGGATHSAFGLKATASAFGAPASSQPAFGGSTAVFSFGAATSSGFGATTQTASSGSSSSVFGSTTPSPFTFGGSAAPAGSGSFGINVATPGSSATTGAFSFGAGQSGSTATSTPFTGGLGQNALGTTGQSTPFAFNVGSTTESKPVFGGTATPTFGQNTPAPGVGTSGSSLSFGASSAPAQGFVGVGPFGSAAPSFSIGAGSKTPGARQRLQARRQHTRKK
UniProt O00231, sequence (O00231 whole entry): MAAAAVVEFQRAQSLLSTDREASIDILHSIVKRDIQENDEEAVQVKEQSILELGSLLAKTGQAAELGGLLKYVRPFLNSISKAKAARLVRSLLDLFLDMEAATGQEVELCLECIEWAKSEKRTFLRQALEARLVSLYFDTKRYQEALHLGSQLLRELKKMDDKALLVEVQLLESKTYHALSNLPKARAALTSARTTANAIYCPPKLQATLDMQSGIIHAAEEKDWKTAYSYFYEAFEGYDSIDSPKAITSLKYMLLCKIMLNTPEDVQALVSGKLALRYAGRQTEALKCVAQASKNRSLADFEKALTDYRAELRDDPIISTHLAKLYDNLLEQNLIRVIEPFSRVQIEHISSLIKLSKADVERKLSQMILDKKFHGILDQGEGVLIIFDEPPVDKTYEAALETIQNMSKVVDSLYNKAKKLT
UniProt O43148, sequence (O43148 whole entry, looked up): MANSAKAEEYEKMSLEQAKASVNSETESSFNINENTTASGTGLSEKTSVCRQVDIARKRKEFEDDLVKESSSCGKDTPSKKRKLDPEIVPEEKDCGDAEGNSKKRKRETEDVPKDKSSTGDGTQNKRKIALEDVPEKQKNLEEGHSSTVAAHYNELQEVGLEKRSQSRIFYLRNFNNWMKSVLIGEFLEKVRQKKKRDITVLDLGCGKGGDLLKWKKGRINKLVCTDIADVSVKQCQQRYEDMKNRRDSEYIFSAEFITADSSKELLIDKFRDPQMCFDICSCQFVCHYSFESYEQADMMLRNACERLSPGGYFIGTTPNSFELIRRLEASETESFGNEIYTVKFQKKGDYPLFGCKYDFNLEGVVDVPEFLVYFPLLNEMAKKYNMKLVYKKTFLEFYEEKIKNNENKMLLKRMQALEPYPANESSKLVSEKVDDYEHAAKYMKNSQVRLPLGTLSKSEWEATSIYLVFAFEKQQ

log2 ratio of iodoacetamide-alkyne labeling, inactive:
UTP20 C2058 (UniProt O75691) 0.539
ATP6V1G1 C104 (UniProt O75348) 0.03
UniProt O00148_C62 0.591
UniProt O94822_C186 -0.317
PMPCB C419 (UniProt O75439) 0.112
HGS C166 (UniProt O14964) 0.319
SF3B1 C1059 (UniProt O75533) 0.247
PCF11 C1534 (UniProt O94913) 0.259
DKC1 C74 (UniProt O60832) 0.427
ANKRD28 C701 (UniProt O15084) 0.336
AP3D1 C137 (UniProt O14617) 0.262
EIF3D C196 (UniProt O15371) 0.719
DENR C13 (UniProt O43583) 0.235
STX16 C150 (UniProt O14662) 0.0256
RNMT C73 (UniProt O43148) 0.607
CPD C582 (UniProt O75976) 0.145
APAF1 C115 (UniProt O14727) 0.288
UniProt O43598_C26 0.038
PFAS C270 (UniProt O15067) 0.115
HEXIM1 C18 (UniProt O94992) 0.398
DNM1L C361 (UniProt O00429) 0.736
O15320_C147 (UniProt Q96PC5+O15320) -0.197
IDH3B C233 (UniProt O43837) 0.394
PSMD11 C289 (UniProt O00231) 0.253
UniProt O43303_C535 0.837
FLNB C660 (UniProt O75369) 0.476

log2 ratio of iodoacetamide-alkyne labeling, active:
POM121C C438 (UniProt A8CG34) 1.04
HEXIM1 C84 (UniProt O94992) 1.3
HTATSF1 C471 (UniProt O43719) 1.14
ATOX1 C12 (UniProt O00244) 1.27
TRAFD1 C476 (UniProt O14545) 1.55
TRAFD1 C482 (UniProt O14545) 1.55
OGT C620 (UniProt O15294) 1.35
GTPBP1 C669 (UniProt O00178) 1.13
RECQL5 C664 (UniProt O94762) 1.47
EIF5B C853 (UniProt O60841) 1
A0AVT1_C347 2.27
HTATSF1 C462 (UniProt O43719) 1.14
